Bioassay records (PubChem)
Platelet DG rel: inhibitors of platelet dense granule secretion, primary screen, cell-based, MLPCN, human platelets; AID 1663, 2009; hit rate 0.22% among 300,000; human platelet-rich plasma, SFLLRN dense granule ATP release, luminescence; inhibition, %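 (compounds screened at 7.5 µM in platelet-rich plasma)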;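 active means mean replicate score, as percent of positive control, at or above 50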
HSP90 inh: HSP90 inhibitors, primary screen, cell lysate, luminescence; Heat shock protein HSP 90 (rabbit reticulocyte lysate; luciferase refolding); inhibition, % at 5.6 µM; AID 1789, 2009; Rabbit reticulocyte lysate, luciferase refolding luminescence, 3 h; hit rate 0.91% among 290,000;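 active means inhibition above the screen-wide mean plus 3 SD, computed separately per campaign, cut at about 16% in these data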;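 further: 0% = DMSO wells and 100% = 60 µM geldanamycin wells; inhibitors lower the luminescence because luciferase stays unfolded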
SENP8 block-1: SENP8 protease inhibitors, primary screen, biochemical, luminescence; hit rate 1.2% among 330,000; inhibition, % at 10 µM; AID 2540, 2010; Sentrin-specific protease 8 (Homo sapiens), Q96LD8; purified SENP8, Z-RLRGG-aminoluciferin cleavage; in the data active means inhibition above about 50%
Target sequence (Q96LD8 whole entry, looked up): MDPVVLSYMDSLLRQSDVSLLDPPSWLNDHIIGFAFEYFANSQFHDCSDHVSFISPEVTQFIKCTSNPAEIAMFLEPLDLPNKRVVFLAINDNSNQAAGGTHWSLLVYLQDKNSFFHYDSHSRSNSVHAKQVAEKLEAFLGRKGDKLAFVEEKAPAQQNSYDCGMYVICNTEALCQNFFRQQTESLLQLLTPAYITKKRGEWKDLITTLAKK
SENP8 block-2: human SENP8 protease inhibitors, primary screen, biochemical, fluorescence, Nedd8 protein substrate, uHTS. Sentrin-specific protease 8 (Homo sapiens), Q96LD8. recombinant SENP8. inhibition, % at 20 µM. hit rate 0.64% among 360,000. AID 602440, 2012; in the data active means inhibition mostly above about 40%, no sharp cut-off; inactive means mostly below about 27%
SENP7 inh: SENP7 protease inhibitors, primary screen, biochemical, luminescence, uHTS | Sentrin-specific protease 7 (Homo sapiens), Q9BQF6 | recombinant SENP7, Z-RLRGG-aminoluciferin luminescence, 40 min | inhibition, % at 5 µM | hit rate 1.5% among 330,000 | AID 434973, 2010;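 active means inhibition above about 50% at the single test dose, limit read from the data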;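 further: plate controls were DMSO with enzyme for no effect and no enzyme buffer wells for full effect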
Target sequence (Q9BQF6 706-1050 limits assumed): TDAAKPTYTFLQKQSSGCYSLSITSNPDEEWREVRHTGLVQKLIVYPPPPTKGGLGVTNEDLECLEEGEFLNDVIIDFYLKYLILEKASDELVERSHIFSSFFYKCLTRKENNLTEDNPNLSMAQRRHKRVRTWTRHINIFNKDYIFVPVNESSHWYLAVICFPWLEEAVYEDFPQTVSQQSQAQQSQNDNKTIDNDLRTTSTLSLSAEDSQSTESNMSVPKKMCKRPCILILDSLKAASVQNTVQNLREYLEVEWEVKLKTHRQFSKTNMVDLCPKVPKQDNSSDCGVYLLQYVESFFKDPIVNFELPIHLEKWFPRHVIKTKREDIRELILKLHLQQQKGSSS
SENP6 inh: SENP6 protease inhibitors, primary screen, biochemical, luminescence, uHTS | Recombinant SENP6 catalytic domain, aminoluciferin luminescence | hit rate 1.8% among 330,000 | inhibition, % at 10 µM | AID 2599, 2010;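 active means inhibition above about 50% at the single tested dose, limit read from the data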;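 further: plate controls were DMSO wells with enzyme for no effect and DMSO wells lacking enzyme for full effect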
SENP8 conf: SENP8 protease inhibitors, retest, confirmation, biochemical, luminescence, single concentration. inhibition, % at 12.5 µM. hit rate 40% among 6,200. Recombinant SENP8, Z-RLRGG-aminoluciferin luminescence, 60 min. shares compounds with SENP7 inh. AID 488912, 2010;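 active means mean inhibition across replicates above about 50%, limit read from the data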
SENP6 conf: SENP6 protease inhibitors, confirmation, biochemical, luminescence, single concentration. AID 488915, 2010. inhibition, % at 12.5 µM. recombinant SENP6, Z-RLRGG-aminoluciferin luminescence. shares compounds with SENP7 inh. hit rate 58% among 6,200
SENP7 conf: SENP7 protease inhibitors, retest, confirmation, biochemical, luminescence, single concentration; shares compounds with SENP7 inh; recombinant SENP7, Z-RLRGG-aminoluciferin luminescence, 40 min; inhibition, % at 12.5 µM; hit rate 69% among 6,200; AID 488917, 2010
Casp3 select: caspase-3 protease inhibitors, confirmation, selectivity assay for SENP inhibitor project, biochemical, single concentration | shares compounds with SENP7 inh | purified caspase-3, Z-DEVD-aminoluciferin luminescence, 60 min | inhibition, % at 12.5 µM | hit rate 60% among 6,200 | AID 488918, 2010;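 active means mean inhibition above about 50%, limit read from the data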;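 further: plate controls were enzyme with DMSO for no effect and wells without caspase-3 for full effect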
Target sequence (P42574 28-227 limits assumed): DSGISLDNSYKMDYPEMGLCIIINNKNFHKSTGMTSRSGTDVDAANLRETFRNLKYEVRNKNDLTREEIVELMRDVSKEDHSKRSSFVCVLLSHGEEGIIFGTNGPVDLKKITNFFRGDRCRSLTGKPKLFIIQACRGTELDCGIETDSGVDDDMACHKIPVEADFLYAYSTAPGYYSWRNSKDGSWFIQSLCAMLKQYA
SENP luc ctr: luminescence interference (SENP counter-screen); shares compounds with SENP7 inh; Pre-incubated SENP8/Z-RLRGG-aminoluciferin, luciferase luminescence interference; inhibition, % at 12.5 µM; hit rate 39% among 6,200;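 active means mean inhibition above about 50% when retested at one dose, limit read from the data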;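 further: plate controls were DMSO wells with completed reaction for no effect and substrate without enzyme for full effect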
* = called active by the depositor; i = inactive; x = no result given. In the library only some 2.8% were active in any assay of this set; here they are far more common.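 How the source made its calls, unless noted: active means mean inhibition above about 50% in the one-dose retest (limit read from the data); inactive means the rest.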

SMILES | Platelet DG rel | HSP90 inh | SENP8 block-1 | SENP8 block-2 | SENP7 inh | SENP6 inh | SENP8 conf | SENP6 conf | SENP7 conf | Casp3 select | SENP luc ctr
COc1ccc(-c2cc(=Nc3ccc(C(=O)O)cc3)c3cc(C)ccc3o2)cc1 | 4.3 | 2.1 | 78.6* | -445.7 | 89.5* | 65.8* | -3.5 | 81.0* | 93.3* | 83.8* | 63.9*
O=C(/C=C/Nc1ccc(F)cc1)c1cccs1 | -24.1 | -1.9 | 89.2* | -220.9 | 92.0* | 93.3* | 88.7* | 98.0* | 102.2* | 95.5* | 66.7*
C/C(=N\NC(=O)c1cc(Br)ccc1O)c1cccs1 | 10.8 | -0.5 | 33.7 | -230.6 | 19.3 | 63.3* | 27.0 | 39.1 | 29.8 | 40.4 | 3.7
O=C(c1ccc2nc(N3CCOCC3)sc2c1)N1CCC(Cc2ccccc2)CC1 | 7.1 | -2.0 | -6.4 | -0.2 | 7.5 | -16.6 | x | x | x | x | x
Cn1c(=O)c2cc(NC(=O)CCc3cccnc3)ccc2n1Cc1ccc(F)cc1 | x | x | x | i | x | x | x | x | x | x | x
O=Nc1c(-c2c(O)[nH]c3cc(Br)ccc23)[nH]c2ccccc12 | 2.0 | -5.7 | 8.5 | 19.5 | 52.7* | 54.2* | 17.0 | 35.5 | 78.6* | 21.5 | 4.0
O=C(Nc1nc2ccccc2[nH]1)c1cc(F)cc(F)c1 | 9.5 | 6.5 | 27.6 | -13.9 | 54.2* | 55.4* | 28.2 | 32.6 | 73.0* | 66.0* | 16.1
C=CCn1c2ccccc2c(=O)c2cc(C#CC[C@@H](C)O)ccc21 | x | x | 37.2 | i | 29.7 | 56.5* | 59.0* | 59.3* | 76.2* | 52.4* | 32.6
CCOC(=O)N1CCc2c(sc3nc4n(c(=O)c23)N=C(c2ccc(OC)cc2)CS4)C1 | 2.7 | -2.4 | 18.3 | -86.7 | -6.3 | -2.9 | x | x | x | x | x
Cc1ccc(S(=O)(=O)CCC(=O)OCC(=O)NC(N)=O)cc1 | -2.1 | -2.6 | -5.9 | 21.5 | -8.2 | 0.4 | x | x | x | x | x
O=C(NCC1CC1)c1ccc2c3n(nc2c1)-c1ccccc1CO3 | 25.6 | x | 77.8* | -224.4 | 68.1* | 82.3* | 83.0* | 83.9* | 98.1* | 91.7* | 80.0*
COc1cc(OC)c(C(=O)O/N=C(\N)c2cccc(C)c2)cc1OC | 0.5 | -4.5 | 0.5 | -11.5 | 0.5 | -10.5 | x | x | x | x | x
COc1ccc(C2CC(c3ccc(C)cc3)=NN2C(=O)CCC(=O)O)cc1OC (stereo not given) | 0.0 | -3.4 | -5.8 | 5.2 | -4.9 | 4.3 | x | x | x | x | x
CCCCc1ccc(-c2ccc(Br)cc2O)nc1 | -1.6 | 1.6 | -5.1 | 28.0 | 67.6* | 12.1 | 9.5 | 9.8 | 10.9 | 25.0 | 3.9
O=C(NCc1ccccc1)C1CCC(=O)N(CCCN2CCCC2=O)C1 (stereo not given) | -5.7 | -1.9 | -3.2 | 10.9 | 9.5 | 0.2 | x | x | x | x | x
C(#Cc1ccc2c(c1)COc1c3ccccc3nn1-2)c1ccccc1 | -1.0 | x | 73.8* | -84.0 | 61.4* | 76.4* | 26.2 | 30.8 | 56.6* | 40.9 | 49.4
Cc1cc(NC(=O)CSCC(=O)Nc2cccc(S(=O)(=O)N3CCCCCC3)c2)no1 | 1.0 | x | 1.4 | 5.8 | 0.1 | -4.9 | x | x | x | x | x
C/C(=N/NC(=O)c1ccc(Br)o1)c1cccs1 | 0.6 | -4.3 | 10.2 | -4.4 | 29.8 | 29.4 | x | x | x | x | x
COc1ccc(N2C(=O)CC(Sc3nnnn3-c3ccc(F)cc3)C2=O)cc1 (stereo not given) | 19.8 | -1.4 | -3.0 | 8.0 | -9.9 | -33.9 | x | x | x | x | x
COc1ccc(C(=O)Nc2ccccc2C(=O)O)cc1NC(=O)C(c1ccccc1)c1ccccc1 | 3.6 | -2.4 | 5.5 | 2.4 | -0.9 | 7.9 | x | x | x | x | x
O=C(CN1CCN(S(=O)(=O)c2ccc(F)cc2)CC1)Nc1ccc(F)cc1F | -9.3 | 0.1 | 1.9 | 9.6 | -6.8 | 0.6 | x | x | x | x | x
COc1ccc(-c2oc(=O)c3cc(OC)c(OC)cc3c2C#C[C@]2(O)CC[C@H]3[C@@H]4CCc5cc(OC)ccc5[C@H]4CC[C@@]32C)cc1 | x | x | -2.7 | -393.8 | 9.5 | 10.2 | x | x | x | x | x
CCOc1ccc2nc(NC(=O)c3cnccn3)sc2c1 | -8.7 | -1.6 | 19.9 | 27.2 | 73.9* | 23.7 | 16.1 | 14.4 | 23.9 | 51.9* | 14.4
CCC(=O)c1ccc(OCC(=O)OCC(=O)Nc2cccc(S(=O)(=O)N3CCCC3)c2)cc1 | x | x | -1.9 | 6.3 | -1.1 | -9.2 | x | x | x | x | x
Cc1ccc2c(c1)c(N=Nc1cccc(C(=O)O)c1)c(O)n2C | 0.2 | -0.1 | -12.4 | 30.2 | 0.6 | -14.1 | x | x | x | x | x
SMILES | Platelet DG rel | HSP90 inh | SENP8 block-1 | SENP8 block-2 | SENP7 inh | SENP6 inh | SENP8 conf | SENP6 conf | SENP7 conf | Casp3 select | SENP luc ctr
O=C(COC(=O)c1cccnc1Cl)c1ccc(OC(F)F)cc1 | 0.9 | -4.2 | 71.5* | 7.7 | 85.6* | 24.1 | -1.5 | 77.4* | 97.2* | 89.2* | 78.2*
COc1ccc(C(=O)N[C@H](C(=O)Nc2cccc(S(=O)(=O)N3CCOCC3)c2)C(C)C)cc1 | x | x | x | 6.6 | x | x | x | x | x | x | x
CCN1CCN(C2=C(NS(=O)(=O)c3ccc(Br)cc3)C(=O)c3ccccc3C2=O)CC1 | 13.1 | 6.5 | 43.0 | 26.9 | 42.5 | 63.7* | 24.8 | 45.3 | 10.3 | 12.2 | 0.2
CC(=O)c1cccc(OCCCOc2cccc3cccnc23)c1 | 1.4 | -0.6 | -6.2 | -62.4 | -0.5 | -8.5 | x | x | x | x | x
C[C@H]1CN([C@@H](C)CO)C(=O)CCCn2nncc2CO[C@@H]1CN(C)S(=O)(=O)c1cccc(F)c1 | x | x | x | 11.3 | x | x | x | x | x | x | x
Cc1nn(-c2ccc3ccccc3c2)c(=O)c2ccccc12 | 0.2 | -4.0 | -5.0 | -95.0 | 9.8 | -25.9 | x | x | x | x | x
COc1ccc2cc(C(C)=O)c(=O)oc2c1 | -1.6 | -0.8 | -7.9 | -48.9 | -9.8 | -4.9 | x | x | x | x | x
O=C(O/N=C1/CCSc2ccccc21)c1ccc(F)cc1 | -28.7 | -1.0 | 49.8 | 3.1 | 86.9* | 42.1 | 73.2* | 91.6* | 88.9* | 78.6* | 39.4
CCOc1cccc(/C=C/c2ccc3cccc(O)c3n2)c1O | 11.2 | -4.1 | 54.9* | -75.5 | 63.9* | 48.3 | 0.0 | 59.4* | 85.2* | x | 17.3
